Compounds with a hit are over-represented: about 11% of the library has one in this group of screens.
JMJD2A Tudor: blocks the human JMJD2A Tudor domain; AlphaScreen JMJD2A-Tudor / H3K4me3 peptide binding; hit rate 4.4% among 390,000; Potency, µM (doses to about 114 µM), hits mostly inhibitors; O75164; also: nearly all actives have a fitted effect of over 50% in size
BAZ2B inh: BAZ2B (human) inhibition. Potency, µM (series often up to 114 µM), actives largely listed as inhibitors. hit rate 4.4% among 360,000. AID 504333. Q9UIF8. AlphaScreen BAZ2B-H3K14Ac peptide displacement; also: nearly all actives have a fitted effect of over 60% in size
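BAZ2B 50 nM plus b-H3(5-23)K14Ac 50 nM, PBS pH 7.4/0.01% Tween-20, 30 min RT; compound added (max 110 uM), 30 min RT; streptavidin donor/Ni-chelate acceptor beads 10 ug/mL final, 20 min dark; AlphaScreen read.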
VDR inhibitor: inhibitors of human vitamin D receptor | VDR-SRC2-3 peptide fluorescence polarization, 2 h | P11473 | Potency, µM, hits mostly inhibitors | hit rate 0.93% among 400,000
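Compounds are added to VDR with labelled SRC2-3 coactivator peptide and held 2 h at room temperature. Inhibition of the VDR–peptide interaction is then read as a change in fluorescence polarization.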
HP1b binding inh: blocks HP1-beta chromodomain binding to methylated histone tails; AlphaScreen HP1-beta / biotin-H3K9me3 peptide binding; Potency, µM (titrated, usually from 114 µM), hits mostly inhibitors; hit rate 0.56% among 390,000; also: nearly all actives have a fitted effect of over 70% in size
Target sequence (P83916 whole entry, looked up): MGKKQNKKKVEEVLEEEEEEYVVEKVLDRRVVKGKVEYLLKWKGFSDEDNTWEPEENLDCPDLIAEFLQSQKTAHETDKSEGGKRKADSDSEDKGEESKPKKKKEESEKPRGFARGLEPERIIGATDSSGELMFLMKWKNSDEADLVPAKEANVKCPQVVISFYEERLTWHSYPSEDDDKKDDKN
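Compound inhibition of the preformed complex between 50 nM HP1-beta and 50 nM biotinylated H3K9me3 peptide was read by AlphaScreen. Buffer was PBS pH 7.4 with 0.01% Tween-20. Incubations ran 30 min at room temperature, with 10 ug/mL donor/acceptor beads.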
PLK1 PBD block: PLK1 (human) polo-box domain binding inhibition; P53350; Plk1 PBD binding of FITC phosphopeptide, fluorescence polarization; Potency, µM, most hits filed as inhibitors; hit rate 2.8% among 360,000; AID 720504; also: series mostly up to about 57 µM; nearly all actives have a fitted effect of over 65% in size
G9a inh-1: G9a (human) methyltransferase inhibition; hit rate 8.8% among 350,000; Potency, µM (highest dose often 102 µM), usual class: inhibitors; Q96KQ7; G9a H3K9 monomethylation, AlphaScreen, 2 h; also: nearly all actives have a fitted effect of over 75% in size
Target sequence (Q96KQ7 913-1193 limits assumed): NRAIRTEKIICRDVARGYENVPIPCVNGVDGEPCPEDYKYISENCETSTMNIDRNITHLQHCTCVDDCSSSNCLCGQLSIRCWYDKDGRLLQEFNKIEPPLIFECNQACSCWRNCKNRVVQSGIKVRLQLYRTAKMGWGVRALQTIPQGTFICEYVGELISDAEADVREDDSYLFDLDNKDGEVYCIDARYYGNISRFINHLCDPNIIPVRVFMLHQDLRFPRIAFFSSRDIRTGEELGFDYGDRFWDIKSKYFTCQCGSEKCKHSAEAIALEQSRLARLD
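Methyltransferase reactions run at room temperature for 2 h (20 nM enzyme, 500 nM biotin-H3K9 peptide, 20 uM SAM) after a 15 min compound preincubation; product detected by AlphaScreen beads and anti-H3K9me1 antibody.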
JMJD2E inh: confirmation of inhibitors of human JMJD2E demethylase; shares compounds with JMJD2A Tudor; Recombinant JMJD2E, FDH-coupled NADH fluorescence (FDH is formaldehyde dehydrogenase); Potency, µM (doses to about 56.8 µM), actives largely listed as inhibitors; hit rate 93% among 140; AID 2677
FDH inh: counter-screen for JMJD2E inhibitors: Pseudomonas putida formaldehyde dehydrogenase; shares compounds with JMJD2A Tudor; Potency, µM (titrated, usually from 56.7 µM), usual class: inhibitors; FDH enzyme assay, NADH fluorescence kinetic; hit rate 10% among 140; AID 2680
G9a inh-2: confirmation of human histone methyltransferase G9a inhibitors; Potency, µM, usual class: inhibitors; G9a H3K9 monomethylation, AlphaScreen, 2 h; hit rate 89% among 370; shares compounds with JMJD2A Tudor; AID 588344; also: nearly all actives have a fitted effect of over 65% in size
RGS4 inh: inhibits human RGS4, hit validation; AID 602388; RGS4 GAP activity, Transcreener GDP fluorescence polarization; hit rate 80% among 25; Potency, µM, actives largely listed as inhibitors; shares compounds with JMJD2A Tudor
Of the large screens only hits and unclear results are named; the others gave an inactive call (follow-up assays come after a bar, where shown); ! = a repeat was not active. Calls follow the shape of the dose curve; as a rule, active = well fitted curve in the direction sought with a large enough effect; inconclusive = small, poorly fitted or top-dose-only effect, or another doubt; inactive = no such curve, though single readings can be large; an effect the other way counts as inactive or inconclusive.

CCOc1ccc(NC(=O)CN2CCN(CC(=O)c3ccc(OC)c(OC)c3)CC2)cc1	JMJD2A Tudor inconclusive, PLK1 PBD block 18.9µM, G9a inh-1 2.51µM | G9a inh-2 44.7
O=C(c1cccnc1)N1CCN(Cc2ccc3c(c2)OCO3)CC1	JMJD2A Tudor 6.31µM, BAZ2B inh 50.1µM, HP1b binding inh inconclusive, G9a inh-1 inconclusive | G9a inh-2 7.1
Cc1cn2c(=O)cc(COc3cccc(NC(=O)c4ccc(C(C)(C)C)cc4)c3)nc2s1	G9a inh-1 0.794µM (no result: PLK1 PBD block) | G9a inh-2 inconclusive
COc1cc(/C=C2\SC(=S)N(c3cccnc3)C2=O)ccc1O	BAZ2B inh inconclusive
CCN(CC)c1ccc(NC(=O)CN2CCN(S(=O)(=O)c3cc(Cl)ccc3OC)CC2)cc1	JMJD2A Tudor 39.8µM, BAZ2B inh 50.1µM!, HP1b binding inh inconclusive, G9a inh-1 8.91µM | G9a inh-2 3.98
O=C1C2C3C=CC(CO)(O3)C2C(=O)N1c1ccccc1-c1ccccc1 (stereo not drawn)	JMJD2A Tudor 17.8µM, HP1b binding inh inconclusive, PLK1 PBD block 7.52µM, G9a inh-1 0.316µM | G9a inh-2 0.224
OCCCN1CCN(CCOc2ccccc2-c2ccccc2)CC1	none
O=C(c1ccccc1)N1CCCC(c2nc3c(nnn3Cc3ccc(F)cc3F)c(=O)[nH]2)C1 (stereo not drawn)	none (no result: PLK1 PBD block)
COc1ccc(NC(=O)N2CC[C@@]3(CCCN(C(=O)c4cccc(F)c4)C3)C2)cc1	none (no result: JMJD2A Tudor, BAZ2B inh, HP1b binding inh, PLK1 PBD block)
O=C(NNC(=O)c1ccco1)c1ccco1	none (no result: JMJD2A Tudor, BAZ2B inh, VDR inhibitor, HP1b binding inh, G9a inh-1)
CCOC(=O)C1CCCN(C(=O)c2cc(-c3ccco3)nc3ccccc23)C1 (stereo not drawn)	JMJD2A Tudor 14.1µM, VDR inhibitor inconclusive, HP1b binding inh 39.8µM, PLK1 PBD block inconclusive (no result: BAZ2B inh, G9a inh-1) | RGS4 inh 26.7
CCOC(=O)C1CCN(Cc2ccc(O)c3ncccc23)CC1	JMJD2A Tudor 10µM, BAZ2B inh 3.98µM, PLK1 PBD block 26.7µM, G9a inh-1 3.98µM | JMJD2E inh 12.6µM | FDH inh inconclusive
O=C(NCc1ccco1)Nc1cccc(-c2ccccc2)c1	none (no result: BAZ2B inh, G9a inh-1)
COc1ccc(C(O)Cn2cc([N+](=O)[O-])nc2C)cc1 (stereo not drawn)	none (no result: G9a inh-1)
CCOc1ccc(Oc2c(C)oc3cc(O)ccc3c2=O)cc1	none
NS(=O)(=O)c1ccc2c(c1)oc(=O)c1cc(S(N)(=O)=O)ccc12	none (no result: G9a inh-1)
CC(C)COC(=O)N1CCCC1C(=O)Nc1nccs1 (stereo not drawn)	G9a inh-1 inconclusive | G9a inh-2 12.6
CN1/C(=C\C=N\O)C(C)(C)c2ccccc21	none
O=C(Nc1ccc(N2CCCCCC2)cc1)c1ccccc1Cl	JMJD2A Tudor 31.6µM, BAZ2B inh 28.2µM, HP1b binding inh 35.5µM, G9a inh-1 2.51µM | G9a inh-2 7.08
CC(C)NC(=O)C1Cc2c(-c3ccc(Cl)cc3)ccnc2O1 (stereo not drawn)	none (no result: JMJD2A Tudor, BAZ2B inh, VDR inhibitor, HP1b binding inh, G9a inh-1)
C/C(=N\NC(=O)C(N)=O)c1cccc([N+](=O)[O-])c1	JMJD2A Tudor inconclusive, BAZ2B inh inconclusive, G9a inh-1 inconclusive
COc1ccc(N(C(C)C(=O)N/N=C/c2ccc(OC(C)C)cc2)S(C)(=O)=O)cc1 (stereo not drawn)	BAZ2B inh inconclusive, G9a inh-1 inconclusive

Assay outcomes from PubChem BioAssay.
